“And” between values parts separate entries of the source, which are not always exact repeats. Identical values can stand only once. Screen size: about 5,500 compounds; about 2,000 (36%) were called active. Inconclusive results (about 18%) are left out. Cut-off read from the data, not from the text of the source: active = normalized growth mostly below about 0.91 (no sharp cut-off); inconclusive = no clear call, values can overlap the other calls; inactive = mostly above about 0.92. This is one part of the list.
Experiment: chemical genetic growth profiling, strain panel (AID 1159580);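 note: tested at 20 µM; growth read once vehicle control cultures reached saturation at 30 °C; 1 = growth at the plate median or of vehicle wells; lower values mean less growth of the strain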
Conditions: growth OD

Measured: normalized growth

O=c1[nH]oc2c1CCNC2
inactive: S. cerevisiae deletion strains, locus YKL009W, strain mrt4, active compounds read low 0.992 | S. cerevisiae deletion strains, locus YKL068W, active compounds read low 0.982 | S. cerevisiae deletion strains, locus YKL085W, strain MDH1 (second series), active compounds read low 1.03 | S. cerevisiae deletion strains, locus YKL085W, strain MDH1, active compounds read low 1.03 | S. cerevisiae deletion strains, locus YKL160W, strain elf1, active compounds read low 0.99 | S. cerevisiae deletion strains, locus YKL190W, strain CNB1, active compounds read low 1.01 | S. cerevisiae deletion strains, locus YKR001C, strain vps1, active compounds read low 0.977 | S. cerevisiae deletion strains, locus YKR026C, strain gcn3, active compounds read low 1 | S. cerevisiae deletion strains, locus YKR091W, strain srl3, active compounds read low 1 | S. cerevisiae deletion strains, locus YLL001W, strain dnm1, active compounds read low 0.973 | S. cerevisiae deletion strains, locus YLL026W, active compounds read low 0.989 | S. cerevisiae deletion strains, locus YLL041C, strain sdh2, active compounds read low 1.01 | S. cerevisiae deletion strains, locus YLR027C, strain aat2, active compounds read low 0.99 | S. cerevisiae deletion strains, locus YLR039C, strain RIC1, active compounds read low 1.01 | S. cerevisiae deletion strains, locus YLR058C, strain SHM2, active compounds read low 0.999 | S. cerevisiae deletion strains, locus YLR102C, strain apc9, active compounds read low 0.982 | S. cerevisiae deletion strains, locus YLR113W, strain HOG1, active compounds read low 0.974 | S. cerevisiae deletion strains, locus YLR221C, strain rsa3, active compounds read low 0.999 | S. cerevisiae deletion strains, locus YLR258W, strain gsy2, active compounds read low 1 | S. cerevisiae deletion strains, locus YLR262C, strain YPT6 (second series), active compounds read low 1 | S. cerevisiae deletion strains, locus YLR262C, strain YPT6, active compounds read low 0.993 | S. cerevisiae deletion strains, locus YLR268W, strain sec22, active compounds read low 1.01 | S. cerevisiae deletion strains, locus YLR320W, strain mms22, active compounds read low 1.01 | S. cerevisiae deletion strains, locus YLR330W, strain CHS5, active compounds read low 0.986 | S. cerevisiae deletion strains, locus YLR342W, strain FKS1 (second series), active compounds read low 0.989 | S. cerevisiae deletion strains, locus YLR342W, strain FKS1, active compounds read low 0.975 | S. cerevisiae deletion strains, locus YLR357W, strain rsc2, active compounds read low 0.957 | S. cerevisiae deletion strains, locus YLR370C, strain arc18, active compounds read low 1 | S. cerevisiae deletion strains, locus YLR371W, strain rom2, active compounds read low 0.975 | S. cerevisiae deletion strains, locus YLR384C, strain iki3, active compounds read low 0.999 | S. cerevisiae deletion strains, locus YLR418C, strain cdc73, active compounds read low 1.05 | S. cerevisiae deletion strains, locus YML016C, strain PPZ1, active compounds read low 1.01 | S. cerevisiae deletion strains, locus YML032C, strain rad52, active compounds read low 0.954 | S. cerevisiae deletion strains, locus YML120C, strain ndi1, active compounds read low 0.993 | S. cerevisiae deletion strains, locus YML124C, strain tub3, active compounds read low 0.987 | S. cerevisiae deletion strains, locus YMR058W, strain fet3, active compounds read low 1.01 | S. cerevisiae deletion strains, locus YMR078C, strain ctf18, active compounds read low 0.97 | S. cerevisiae deletion strains, locus YMR125W, strain sto1, active compounds read low 0.989 | S. cerevisiae deletion strains, locus YMR129W, active compounds read low 0.996 | S. cerevisiae deletion strains, locus YMR205C, strain PFK2, active compounds read low 0.992 | S. cerevisiae deletion strains, locus YMR223W, strain ubp8, active compounds read low 0.967 | S. cerevisiae deletion strains, locus YMR231W, strain pep5, active compounds read low 0.995 | S. cerevisiae deletion strains, locus YMR263W, strain SAP30, active compounds read low 1.02 | S. cerevisiae deletion strains, locus YMR307W, strain GAS1, active compounds read low 1.06 and 0.998 | S. cerevisiae deletion strains, locus YNL067W, strain RPL9B, active compounds read low 1.03 | S. cerevisiae deletion strains, locus YNL071W, strain lat1, active compounds read low 1.01 | S. cerevisiae deletion strains, locus YNL128W, strain TEP1, active compounds read low 1.03 | S. cerevisiae deletion strains, locus YNL153C, strain GIM3, active compounds read low 1.03 | S. cerevisiae deletion strains, locus YNL175C, strain NOP13, active compounds read low 1.02 | S. cerevisiae deletion strains, locus YNL183C, strain NPR1, active compounds read low 0.924 | S. cerevisiae deletion strains, locus YNL197C, strain WHI3, active compounds read low 1.05 | S. cerevisiae deletion strains, locus YNL209W, strain ssb2, active compounds read low 0.999 | S. cerevisiae deletion strains, locus YNL224C, strain SQS1, active compounds read low 1.02 | S. cerevisiae deletion strains, locus YNL233W, strain BNI4, active compounds read low 1.04 | S. cerevisiae deletion strains, locus YNL248C, strain rpa49, active compounds read low 1.01 | S. cerevisiae deletion strains, locus YNL250W, strain rad50, active compounds read low 0.966 | S. cerevisiae deletion strains, locus YNL271C, strain bni1, active compounds read low 0.989 | S. cerevisiae deletion strains, locus YNL298W, strain CLA4, active compounds read low 0.962 | S. cerevisiae deletion strains, locus YNL307C, strain MCK1, active compounds read low 0.988 | S. cerevisiae deletion strains, locus YNL322C, strain KRE1 (second series), active compounds read low 0.995 | S. cerevisiae deletion strains, locus YNL322C, strain KRE1, active compounds read low 0.999 | S. cerevisiae deletion strains, locus YNR049C, strain mso1, active compounds read low 1 | S. cerevisiae deletion strains, locus YNR052C, strain pop2, active compounds read low 0.955 | S. cerevisiae deletion strains, locus YOL006C, strain TOP1, active compounds read low 1.09 | S. cerevisiae deletion strains, locus YOL012C, strain htz1 1.13 | S. cerevisiae deletion strains, locus YOL147C, strain pex11, active compounds read low 0.979 | S. cerevisiae deletion strains, locus YOR001W, strain rrp6, active compounds read low 0.991 | S. cerevisiae deletion strains, locus YOR061W, strain CKA2, active compounds read low 1 | S. cerevisiae deletion strains, locus YOR069W, strain VPS5, active compounds read low 0.993 | S. cerevisiae deletion strains, locus YOR070C, strain gyp1, active compounds read low 0.999 | S. cerevisiae deletion strains, locus YOR080W, strain dia2, active compounds read low 0.998 | S. cerevisiae deletion strains, locus YOR083W, strain WHI5 (second series), active compounds read low 1 | S. cerevisiae deletion strains, locus YOR083W, strain WHI5, active compounds read low 0.976 | S. cerevisiae deletion strains, locus YOR106W, strain vam3, active compounds read low 1 | S. cerevisiae deletion strains, locus YOR136W, strain idh2, active compounds read low 0.975 | S. cerevisiae deletion strains, locus YOR144C, strain elg1, active compounds read low 0.989 | S. cerevisiae deletion strains, locus YOR184W, strain ser1, active compounds read low 0.955 | S. cerevisiae deletion strains, locus YOR231W, strain MKK1, active compounds read low 1.01 | S. cerevisiae deletion strains, locus YOR265W, strain rbl2, active compounds read low 0.994 | S. cerevisiae deletion strains, locus YOR270C, strain vph1, active compounds read low 1.04 | S. cerevisiae deletion strains, locus YOR290C, strain snf2, active compounds read low 0.995 | S. cerevisiae deletion strains, locus YOR316C, strain cot1, active compounds read low 0.995 | S. cerevisiae deletion strains, locus YPL051W, strain arl3, active compounds read low 0.996 | S. cerevisiae deletion strains, locus YPL055C, strain LGE1, active compounds read low 1.07 and 1.01 | S. cerevisiae deletion strains, locus YPL078C, strain atp4, active compounds read low 0.992 | S. cerevisiae deletion strains, locus YPL106C, strain sse1, active compounds read low 0.985 | S. cerevisiae deletion strains, locus YPL240C, strain hsp82, active compounds read low 1.01 | S. cerevisiae deletion strains, locus YPL241C, strain CIN2, active compounds read low 0.996 | S. cerevisiae deletion strains, locus YPL256C, strain CLN2, active compounds read low 1.01 | S. cerevisiae deletion strains, locus YPR119W, strain clb2, active compounds read low 0.985 | S. cerevisiae deletion strains, locus YPR141C, strain kar3, active compounds read low 0.972 | S. cerevisiae deletion strains, locus YPR163C, strain tif3, active compounds read low 0.968 | S. cerevisiae deletion strains, locus YPR167C, strain met16, active compounds read low 0.993 | S. cerevisiae deletion strains, strain wtn01, active compounds read low 1.01 | S. cerevisiae strains, strain wild type, active compounds read low 0.998

From PubChem BioAssay AID1159580 (chemical genetic matrix, 2015)
